This is part of a sample that, as a whole, favours compounds with a hit. Of some 83,000 tested, about 20% had one in any assay.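 48-hour exposure, single concentration, 96-well plates; percent growth endpoint where 0 means no net growth. Active: below 10.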 The source made the active and inactive calls.

We go through 39 molecules from PubChem BioAssay (NCI).

The first assay relates to OVCAR-5 ovarian. The assay is described as follows: NCI-60 one-dose screen, 48 h (100 = growth as untreated, 0 = no growth, -100 = all killed). The settings on record: 10 µM unless noted.
As for `CCCCCCC(CC#N)(CCC)CCCC` (stereo not drawn), the growth was 97.8% (inactive).

In the case of `COc1ccc(NC(=O)c2ccccc2-c2ccccc2)c(C(N)=O)c1`, the growth is 88.3% (inactive).

For `Cc1ccc(-c2csc(N)n2)cc1`, the growth was 94% (inactive).

Turning to `NS(=O)(=O)c1ccc(N2CC(c3nc4ccccc4[nH]3)CC2=O)cc1` (stereo not drawn), the growth is 84.4% (inactive).

`Cc1nn(-c2ccccc2)c2nc(N)c(C3=NCCO3)nc12`: the growth was 93.3% (inactive).

On to `CCCCNCCCN(CCCC)CCCNCCCC`, for which the growth is 108% (inactive).

`Oc1c(Cl)cc(Cl)c(Cl)c1Cc1c(O)c(Cl)cc(Cl)c1Cl`: the growth was 39.4% (inactive).

With `CSc1nc(Nc2ccc(S(=O)(=O)Nc3ccon3)cc2)c(C#N)c(-c2ccc(Cl)cc2)n1`, the growth is 106% (inactive).

`COc1cccc(C=Nc2cc(C(C)C)c(O)cc2C)c1O`: the growth is 101% (inactive).

For `COC(=O)[C@H](Cc1cn(C)cn1)NC(=O)[C@H](Cc1ccccc1)NC(=O)Nc1cc(C(F)(F)F)cc(C(F)(F)F)c1`, the growth is -94% [100 µM] (active).

Turning to `Cn1c(N2N=C(c3ccc(Cl)cc3)CC2c2ccccc2)nc(-c2ccccc2)c(C#N)c1=O` (stereo not drawn), the growth was 99.6% (inactive).

As to `NC(=NCCCCCCN=C(N)/N=C(\N)Nc1ccc(Cl)cc1)/N=C(\N)Nc1ccc(Cl)cc1`, the growth was 28.7% (inactive).

As to `Oc1c(N=Nc2nn[nH]n2)ccc2ccccc12`, the growth was 97.3% (inactive).

For the molecule `Cc1ccc(/C=C/C(=O)c2ccc(F)cc2)s1`, the growth is 85.7% (inactive).

For `CC[N+](CCCCCCCCCC[N+](CC)(c1ccccn1)c1ccccn1)(c1ccccn1)c1ccccn1`, the growth is 24.1% (inactive).

Take `O=C(c1ccc(N2CCOCC2)cc1[N+](=O)[O-])N1CCOCC1`: the growth was 102% (inactive).

In the case of `Cc1ccc(-c2c3c(N)nc(-c4ccncc4)nc3nc3c2c(C)nn3-c2ccccc2)cc1`, the growth was 65% (inactive).

Consider `CC(=O)c1nn(-c2ccccc2)c(=Nc2ccccc2)cc1C`, for which the growth was 90.5% (inactive).

Take `COc1ccc(-c2nc3sc4c(c3c(=O)[nH]2)CCCCCC4)cc1`: the growth was 83.8% (inactive).

Regarding `CCOC(=O)/C(=C/CC/C(C)=C/CC/C(C)=C/CCc1ccoc1)CC(=O)N1CCCCC1`, the growth was 64.6% (inactive).

Turning to `CCCCCCCSc1ncnc2[nH]ncc12`, the growth is 92% (inactive).

As to `CC1CC=CCC1C1OCC(C)(C)CO1` (stereo not drawn), the growth was 104% (inactive).

Take `CC(NNC(=S)N1CCCCCC1)c1ccc2ccccc2n1` (stereo not drawn): the growth is 50.3% (inactive).

Take `NS(=O)(=O)c1ccc(-n2nc(-c3ccc(Br)cc3)ccc2=O)cc1`: the growth is 94.7% [100 µM] (inactive).

For the molecule `CCOc1cc(CCNS(=O)(=O)c2ccc(C)cc2)c(C(C)=O)cc1OCC`, the growth was 101% [100 µM] (inactive).

Turning to `CC(=O)N1N=C(c2ccc(Nc3ccnc4cc(Cl)ccc34)cc2)CC1c1ccc(Cl)cc1` (stereo not drawn), the growth was 87.9% (inactive).

As to `COC(=O)[C@H](Cc1cnc[nH]1)NC(=O)[C@@H](NC(=O)Nc1cc(C(F)(F)F)cc(C(F)(F)F)c1)C(C)C`, the growth was -82.7% [100 µM] (active).

As for `CCCCCCCCCCCCC1CCCC(C)C1` (stereo not drawn), the growth is 105% (inactive).

With `FC(F)(F)c1ccc(-c2cnc(-c3nn[nH]n3)nc2NC2CCCCCC2)cc1`, the growth was 101% [50 µM] (inactive).

As to `CCCCCc1c(C)[nH]c(/C=C2\N=C(c3ccc[nH]3)C=C2OCc2ccccc2)c1C`, the growth was -98% [100 µM] (active).

Take `COc1c(Br)cc(C(c2cc(Br)c(OC)c(Br)c2)c2ccccc2C(=O)O)cc1Br`: the growth is 99.1% (inactive).

For the molecule `CCOC(=O)C(C(=O)OCC)C1CCCCC1`, the growth is 105% (inactive).

For `N#Cc1ncc(-c2ccc(C(F)(F)F)cc2)c(NC2CCCCCC2)n1`, the growth was 38.8% (inactive).

For the molecule `C[C@H]1O[C@@H](O[C@H]2[C@@H](O)C[C@H](O[C@H]3[C@@H](O)C[C@H](O[C@H]4CC[C@]5(C)C6CC[C@]7(C)[C@@H](C8=CC(=O)OC8)CC[C@]7(O)C6CC[C@@H]5C4)O[C@@H]3C)O[C@@H]2C)C[C@H](O)[C@@H]1O` (stereo partly drawn), the growth is -100% (active).

A further assay concerns OVCAR-4 ovarian. The description is as above. Conditions: 10 µM unless noted.
For the molecule `CCCCCCC(CC#N)(CCC)CCCC` (stereo not drawn), the growth was 114% (inactive).

For `Cc1ccc(-c2csc(N)n2)cc1`, the growth was 94% (inactive).

Turning to `NS(=O)(=O)c1ccc(N2CC(c3nc4ccccc4[nH]3)CC2=O)cc1` (stereo not drawn), the growth was 97.3% (inactive).

`C1CCC(C(CC2CCCCN2)C2CCCCC2)CC1` (stereo not drawn): the growth is 28.8% (inactive).

In the case of `Oc1c(Cl)cc(Cl)c(Cl)c1Cc1c(O)c(Cl)cc(Cl)c1Cl`, the growth was 29.5% (inactive).

In the case of `CSc1nc(Nc2ccc(S(=O)(=O)Nc3ccon3)cc2)c(C#N)c(-c2ccc(Cl)cc2)n1`, the growth was 113% (inactive).

Consider `O=C(Nc1nc2ccc(OC(F)(F)F)cc2s1)c1ccc(F)cc1`, for which the growth was 25.5% (inactive).

Take `COc1cccc(C=Nc2cc(C(C)C)c(O)cc2C)c1O`: the growth was 101% (inactive).

Take `COC(=O)[C@H](Cc1cn(C)cn1)NC(=O)[C@H](Cc1ccccc1)NC(=O)Nc1cc(C(F)(F)F)cc(C(F)(F)F)c1`: the growth was -87.1% [100 µM] (active).

As to `Cn1c(N2N=C(c3ccc(Cl)cc3)CC2c2ccccc2)nc(-c2ccccc2)c(C#N)c1=O` (stereo not drawn), the growth was 89.4% (inactive).

For `NC(=NCCCCCCN=C(N)/N=C(\N)Nc1ccc(Cl)cc1)/N=C(\N)Nc1ccc(Cl)cc1`, the growth was 21.4% (inactive).

For `Cc1ccc(/C=C/C(=O)c2ccc(F)cc2)s1`, the growth is 81.2% (inactive).

Consider `CC[N+](CCCCCCCCCC[N+](CC)(c1ccccn1)c1ccccn1)(c1ccccn1)c1ccccn1`, for which the growth was 20.5% (inactive).

As to `O=C(c1ccc(N2CCOCC2)cc1[N+](=O)[O-])N1CCOCC1`, the growth is 52% (inactive).

`COc1cccc(CCN2C(=O)CCC3=C2CCC3=O)c1`: the growth was 104% (inactive).

`CCOC(=O)/C(=C/CC/C(C)=C/CC/C(C)=C/CCc1ccoc1)CC(=O)N1CCCCC1`: the growth was 64.8% (inactive).

As for `CCCCCCCSc1ncnc2[nH]ncc12`, the growth was 96.7% (inactive).

As for `CC1CC=CCC1C1OCC(C)(C)CO1` (stereo not drawn), the growth is 108% (inactive).

Consider `Cc1[nH]c(=O)[nH]c(=O)c1CCSSCCc1c(C)[nH]c(=O)[nH]c1=O`, for which the growth is 117% (inactive).

As for `CC(NNC(=S)N1CCCCCC1)c1ccc2ccccc2n1` (stereo not drawn), the growth was 30.2% (inactive).

For `NS(=O)(=O)c1ccc(-n2nc(-c3ccc(Br)cc3)ccc2=O)cc1`, the growth was 89.4% [100 µM] (inactive).

Regarding `CCOc1cc(CCNS(=O)(=O)c2ccc(C)cc2)c(C(C)=O)cc1OCC`, the growth was 84.6% [100 µM] (inactive).

Regarding `CC(=O)N1N=C(c2ccc(Nc3ccnc4cc(Cl)ccc34)cc2)CC1c1ccc(Cl)cc1` (stereo not drawn), the growth is 45.2% (inactive).

As for `FC(F)(F)c1ccc(-c2cnc(-c3nn[nH]n3)nc2NC2CCCCCC2)cc1`, the growth is 60.8% [50 µM] (inactive).

Turning to `CCCCCc1c(C)[nH]c(/C=C2\N=C(c3ccc[nH]3)C=C2OCc2ccccc2)c1C`, the growth is -89.3% [100 µM] (active).

Turning to `CCOC(=O)C(C(=O)OCC)C1CCCCC1`, the growth was 102% (inactive).

For `N#Cc1ncc(-c2ccc(C(F)(F)F)cc2)c(NC2CCCCCC2)n1`, the growth is 12.6% (inactive).

Take `CCCCCCCC[Si](OCC)(OCC)OCC`: the growth was 103% (inactive).

Regarding `C[C@H]1O[C@@H](O[C@H]2[C@@H](O)C[C@H](O[C@H]3[C@@H](O)C[C@H](O[C@H]4CC[C@]5(C)C6CC[C@]7(C)[C@@H](C8=CC(=O)OC8)CC[C@]7(O)C6CC[C@@H]5C4)O[C@@H]3C)O[C@@H]2C)C[C@H](O)[C@@H]1O` (stereo partly drawn), the growth was -51.4% (active).
